# In paper PMC4081100, “A DNA-binding-site landscape and regulatory network analysis for NAC transcription factors in Arabidopsis thaliana”:
# How the values were obtained:
# Assay in all cases: universal protein binding microarray (PBM); transcription factors of Arabidopsis thaliana; high values mean tight binding
# GST-ANAC092(1-176) = target: T1, GST-ANAC092(1-176) (Arabidopsis thaliana, UniProt Q9FKA0 1-176); details: protein: recombinant; tags: GST; chain copies: 2; dsDNA, one strand shown
# T1 sequence: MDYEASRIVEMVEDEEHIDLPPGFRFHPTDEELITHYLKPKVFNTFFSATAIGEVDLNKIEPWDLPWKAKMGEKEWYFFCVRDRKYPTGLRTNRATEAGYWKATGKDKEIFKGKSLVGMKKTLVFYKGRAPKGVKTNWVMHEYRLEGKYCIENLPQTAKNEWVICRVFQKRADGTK
# Method in brief: (§1)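 GST-tagged proteins (NAC-domain, full-length or DNA-binding-domain) were induced in cells, with zinc acetate supplied for zinc-finger proteins, then purified on glutathione–Sepharose 4B. Each was tested in duplicate at 200 to 500 nM final on custom all-10-mer Agilent 4 × 180K arrays rendered double-stranded by primer extension. The binding value is the normalised enrichment score (E-score) across gapped and ungapped 8-mers.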
# GST-NTL6(1-168) = GST-NTL6(1-168) (Arabidopsis thaliana, UniProt Q9SCK6 1-168); details: protein: recombinant; tags: GST; chain copies: 2; dsDNA, one strand shown
# Method in brief: as §1
# GST-ANAC019 NAC domain = target: T2, GST-ANAC019 NAC domain (Arabidopsis thaliana, UniProt Q9C932 14-162); details: protein: recombinant; tags: GST; chain copies: 2; dsDNA, one strand shown
# T2 sequence: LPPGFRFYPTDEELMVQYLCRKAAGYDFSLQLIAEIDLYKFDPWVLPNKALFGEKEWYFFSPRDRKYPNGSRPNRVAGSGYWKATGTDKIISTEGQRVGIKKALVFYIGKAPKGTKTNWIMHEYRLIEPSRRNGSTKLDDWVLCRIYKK
# Method in brief: as §1
# GST-ANAC055(1-171) = target: T3, GST-ANAC055(1-171) (Arabidopsis thaliana, UniProt Q9LDY8 1-171); details: protein: recombinant; tags: GST; chain copies: 2; dsDNA, one strand shown
# T3 sequence: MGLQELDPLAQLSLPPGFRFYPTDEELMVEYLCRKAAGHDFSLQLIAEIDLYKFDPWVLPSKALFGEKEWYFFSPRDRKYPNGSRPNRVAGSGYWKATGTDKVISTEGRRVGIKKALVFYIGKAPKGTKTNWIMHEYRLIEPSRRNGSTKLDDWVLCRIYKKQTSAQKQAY
# Method in brief: as §1
# GST-ATAF1 NAC domain = target: T4, GST-ATAF1 NAC domain (Arabidopsis thaliana, UniProt Q39013 7-158); details: protein: recombinant; tags: GST; chain copies: 2; dsDNA, one strand shown
# T4 sequence: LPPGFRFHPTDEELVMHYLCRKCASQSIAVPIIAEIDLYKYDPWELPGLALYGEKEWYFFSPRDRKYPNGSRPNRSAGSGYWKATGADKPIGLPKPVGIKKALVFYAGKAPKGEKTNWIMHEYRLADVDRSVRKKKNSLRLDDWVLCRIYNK
# Method in brief: as §1
# [1] = target: T5, GST-ANAC092(1-285) full length (Arabidopsis thaliana, UniProt Q9FKA0 1-285); details: protein: recombinant; tags: GST; chain copies: 2; dsDNA, one strand shown
# T5 sequence: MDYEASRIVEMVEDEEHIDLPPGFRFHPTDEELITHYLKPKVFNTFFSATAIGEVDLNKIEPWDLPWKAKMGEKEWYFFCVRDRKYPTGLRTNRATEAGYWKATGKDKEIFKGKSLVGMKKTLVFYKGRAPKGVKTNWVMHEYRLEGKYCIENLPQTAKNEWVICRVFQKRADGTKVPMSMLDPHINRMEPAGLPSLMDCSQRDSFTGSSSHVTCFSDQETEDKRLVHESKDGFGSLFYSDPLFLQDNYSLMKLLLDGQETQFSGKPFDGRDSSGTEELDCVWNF
# Method in brief: as §1
# GST-NAP(1-166) = target: T6, GST-NAP(1-166) (Arabidopsis thaliana, UniProt O49255 1-166); details: protein: recombinant; tags: GST; chain copies: 2; dsDNA, one strand shown
# T6 sequence: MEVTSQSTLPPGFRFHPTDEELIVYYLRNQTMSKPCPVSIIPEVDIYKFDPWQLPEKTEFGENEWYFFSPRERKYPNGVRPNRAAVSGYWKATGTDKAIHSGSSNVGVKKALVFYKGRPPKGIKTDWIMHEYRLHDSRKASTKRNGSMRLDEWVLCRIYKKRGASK
# Method in brief: as §1
# GST-NST2(1-184) = target: T7, GST-NST2(1-184) (Arabidopsis thaliana, UniProt Q9M274 1-184); details: protein: recombinant; tags: GST; chain copies: 2; dsDNA, one strand shown
# T7 sequence: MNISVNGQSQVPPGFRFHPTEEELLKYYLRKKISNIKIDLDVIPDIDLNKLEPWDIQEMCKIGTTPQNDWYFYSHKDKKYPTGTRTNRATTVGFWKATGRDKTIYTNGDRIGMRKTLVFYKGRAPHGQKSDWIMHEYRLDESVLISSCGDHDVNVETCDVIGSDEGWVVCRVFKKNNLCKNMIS
# Method in brief: as §1
# GST-NTL8 NAC domain = target: T8, GST-NTL8 NAC domain (Arabidopsis thaliana, UniProt Q9XIN7 14-156); details: protein: recombinant; tags: GST; chain copies: 2; dsDNA, one strand shown
# T8 sequence: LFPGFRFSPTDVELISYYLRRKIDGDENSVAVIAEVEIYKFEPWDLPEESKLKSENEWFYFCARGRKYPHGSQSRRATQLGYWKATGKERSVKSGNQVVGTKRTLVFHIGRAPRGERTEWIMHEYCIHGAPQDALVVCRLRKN
# Method in brief: as §1
# GST-SND1(1-203) = target: T9, GST-SND1(1-203) (Arabidopsis thaliana, UniProt Q9LPI7 1-203); details: protein: recombinant; tags: GST; chain copies: 2; dsDNA, one strand shown
# T9 sequence: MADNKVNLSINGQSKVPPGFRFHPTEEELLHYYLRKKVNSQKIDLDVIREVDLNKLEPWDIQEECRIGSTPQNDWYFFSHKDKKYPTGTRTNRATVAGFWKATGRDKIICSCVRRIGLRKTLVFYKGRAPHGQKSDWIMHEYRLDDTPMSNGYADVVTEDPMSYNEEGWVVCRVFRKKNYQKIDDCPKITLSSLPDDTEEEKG
# Method in brief: as §1
# GST-VND3 NAC domain = target: T10, GST-VND3 NAC domain (Arabidopsis thaliana, UniProt Q9FH59 12-162); details: protein: recombinant; tags: GST; chain copies: 2; dsDNA, one strand shown
# T10 sequence: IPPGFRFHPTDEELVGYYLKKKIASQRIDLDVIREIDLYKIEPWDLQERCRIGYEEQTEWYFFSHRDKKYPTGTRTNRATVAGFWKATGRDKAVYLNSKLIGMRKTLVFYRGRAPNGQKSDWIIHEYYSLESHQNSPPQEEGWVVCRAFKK
# Method in brief: as §1
# GST-VND7 NAC domain = target: T11, GST-VND7 NAC domain (Arabidopsis thaliana, UniProt Q9C8W9 9-158); details: protein: recombinant; tags: GST; chain copies: 2; dsDNA, one strand shown
# T11 sequence: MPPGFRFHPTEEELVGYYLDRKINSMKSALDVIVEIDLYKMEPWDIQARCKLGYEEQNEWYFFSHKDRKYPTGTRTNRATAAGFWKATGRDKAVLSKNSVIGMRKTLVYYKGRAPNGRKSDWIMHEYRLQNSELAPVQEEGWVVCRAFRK
# Method in brief: as §1
# GST-WRKY1(266-371) = GST-WRKY1(266-371) (Arabidopsis thaliana, UniProt Q9SI37 266-371); details: protein: recombinant; tags: GST; dsDNA, one strand shown
# Method in brief: as §1
# GST-NTL6(1-168), sequence (Q9SCK6 1-168): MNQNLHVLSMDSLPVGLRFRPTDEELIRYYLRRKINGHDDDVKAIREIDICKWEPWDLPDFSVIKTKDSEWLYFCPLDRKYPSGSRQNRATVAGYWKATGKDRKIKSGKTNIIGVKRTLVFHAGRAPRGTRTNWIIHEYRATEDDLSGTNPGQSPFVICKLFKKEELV
# GST-WRKY1(266-371), sequence (Q9SI37 266-371): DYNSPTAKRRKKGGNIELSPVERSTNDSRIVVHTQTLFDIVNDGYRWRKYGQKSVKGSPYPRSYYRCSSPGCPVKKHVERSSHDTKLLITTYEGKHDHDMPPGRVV
Sequence,binding signal (GST-ANAC092(1-176)) [E-score],binding signal (GST-NTL6(1-168)) [E-score],binding signal (GST-ANAC019 NAC domain) [E-score],binding signal (GST-ANAC055(1-171)) [E-score],binding signal (GST-ATAF1 NAC domain) [E-score],binding signal [1] [E-score],binding signal (GST-NAP(1-166)) [E-score],binding signal (GST-NST2(1-184)) [E-score],binding signal (GST-NTL8 NAC domain) [E-score],binding signal (GST-SND1(1-203)) [E-score],binding signal (GST-VND3 NAC domain) [E-score],binding signal (GST-VND7 NAC domain) [E-score],binding signal (GST-WRKY1(266-371)) [E-score]
TCACGCAA,0.488,0.0728,0.467,0.398,0.336,0.488,0.433,0.396,0.177,0.473,0.448,0.462,0.0966
CACGTCAG,0.336,,0.261,0.19,0.203,0.407,0.154,,,0.0864,0.127,0.214,0.081
ACACGTCA,0.484,,0.436,0.402,0.382,0.487,0.431,0.316,,0.352,0.395,0.447,0.251
GTCAACAC,0.238,,0.138,0.173,0.092,0.23,0.163,0.134,,0.134,0.133,0.154,0.478
GTAAGTAA,0.246,0.474,0.0906,0.199,0.245,0.334,,0.239,0.195,0.307,0.279,0.186,0.122
TAGCGTGA,0.441,0.0555,0.209,0.114,0.17,0.454,,0.228,,0.42,0.242,0.191,0.0738
ATAACGTA,0.418,0.119,,0.19,0.289,0.423,0.187,0.37,,0.465,0.334,0.156,0.0761
